# This is a sample that favours compounds with a hit; in the whole collection about 2.3% have one here.
# M1 ag: human M1 muscarinic receptor agonism; P11229; CHO-K1 hM1, Fluo-8 calcium fluorescence, agonist mode; 0% DMSO, 100% acetylcholine EC100; activation, % at 3 µM; 360,000 tested, 0.33% active; AID 588814;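 active = activation above the run's mean compound activation plus 3 SD, cut at about 16% in these data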;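 note: peak over basal fluorescence ratio within a 140 s kinetic read after compound addition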
# Target sequence (P11229 whole entry, looked up): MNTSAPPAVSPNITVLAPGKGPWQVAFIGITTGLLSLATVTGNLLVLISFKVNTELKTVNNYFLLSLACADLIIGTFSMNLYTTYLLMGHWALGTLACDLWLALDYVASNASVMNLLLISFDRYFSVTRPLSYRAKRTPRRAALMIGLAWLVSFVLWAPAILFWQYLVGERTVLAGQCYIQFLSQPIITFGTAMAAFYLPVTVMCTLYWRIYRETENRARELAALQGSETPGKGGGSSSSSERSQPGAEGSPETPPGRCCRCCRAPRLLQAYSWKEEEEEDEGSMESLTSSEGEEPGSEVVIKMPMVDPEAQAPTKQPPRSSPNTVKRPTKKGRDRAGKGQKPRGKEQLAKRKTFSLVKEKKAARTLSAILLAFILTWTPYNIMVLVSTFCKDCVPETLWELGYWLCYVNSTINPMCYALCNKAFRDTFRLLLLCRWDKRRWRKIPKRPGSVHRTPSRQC
# CHRM1 PAM: human CHRM1 positive allosteric modulation. activation, % at 3 µM. CHO-K1 hM1, Fluo-8 calcium fluorescence, ACh EC20; 0% = ACh EC20, 100% = maximal ACh. P11229. 360,000 tested, 0.088% active; in the data active = activation above about 19%, passing the limit was not always enough
# M1 antag: antagonists of human M1 muscarinic receptor; P11229; CHO-K1 hM1, Fluo-8 calcium fluorescence, ACh EC80 antagonist; inhibition, % at 3 µM; 360,000 tested, 1.3% active; AID 588852;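 active = percent inhibition above its own plate's cutoff, namely the mean of that plate's compound wells plus 3 SD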;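 note: peak over basal fluorescence ratio during 140 s after agonist addition; 0% = ACh EC80 plus DMSO and 100% = DMSO alone without agonist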
# CHO-K1 Ca antag: nonselective inhibitor or artifact in parental CHO-K1 cells | ATP-induced calcium, Fluo-8 fluorescence | inhibition, % at 3 µM | 360,000 tested, 0.6% active | AID 602250;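 active = inhibition above a per-plate cutoff, the plate's mean sample inhibition plus 3 SD, cut at about 24% in these data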;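 note: 0% = DMSO plus EC80 ATP and 100% = DMSO alone without ATP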
# CHO-K1 Ca PAM: M1 PAM counterscreen hit in parental CHO-K1 cells; ATP EC20, Fluo-8 calcium fluorescence; 0% at ATP EC20, 100% at ATP max; activation, % at 3 µM; 360,000 tested, 0.02% active; AID 602247;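 active = activation above the run cutoff, the mean activation of all test compounds plus 3 SD, cut at about 40% in these data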;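 note: peak over basal fluorescence ratio in a 140 s read after ATP addition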
# CHO-K1 Ca ag: nonselective activator or artifact in parental CHO-K1 cells | Fluo-8 calcium fluorescence; scaled to maximal ATP response, vehicle zero | activation, % at 3 µM | 360,000 tested, 0.48% active; in the data active = activation above about 15%;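 note: untransfected CHO-K1 host cells lacking M1 receptor as counterscreen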
# * hit, by the source's call; . = no result given; ! = not confirmed by another sample.
SMILES,M1 ag,CHRM1 PAM,M1 antag,CHO-K1 Ca antag,CHO-K1 Ca PAM,CHO-K1 Ca ag
CCCCC(=O)Nc1ccc(C(=O)NCc2ccncc2)cc1,-4.8,9.3,-0.6,25.1*,4.0,0.1
C[C@@H]1CN([C@H](C)CO)C(=O)CCCn2cc(nn2)CO[C@H]1CN(C)C(=O)c1ccccc1,-1.3,-2.2,8.0,8.4,4.1,-0.1
O=C(CN1CCN(c2ccc([N+](=O)[O-])cc2)CC1)c1ccccc1,-7.9,-26.2,39.6*,3.0,12.7,2.3
CCOc1cccc(OCCCCN2CCCCC2)c1,-6.9,-23.2,19.3*,-8.4,3.1,0.4
NC(=O)c1ccc(N2CCN(S(=O)(=O)c3cccs3)CC2)c([N+](=O)[O-])c1,3.0,-14.2,34.5*,23.4,-8.5,16.7*
CCN(CC(=O)Nc1ccccc1C(F)(F)F)C(=O)CN1C(=O)NC2(CCCCC2)C1=O,-3.8,4.3,-4.6,26.8*,-25.9,0.3
CN1C(CC(=O)Nc2ccc(Cl)cc2Cl)c2ccccc2CC1(C)C (stereo unspecified),-8.7,-19.8,33.7*,-8.9,12.8,0.4
O=C(NC(Cc1ccccc1)C(=O)N1CCN(c2ccc(F)cc2)CC1)c1ccccc1 (stereo unspecified),-1.2,-6.5,3.4,-10.2,12.1,3.8
COc1ccc(OCCN2CCC(C(=O)NC(c3ccc(Cl)cc3)c3ncccc3C)CC2)cc1 (stereo unspecified),-5.4,-8.3,7.0,-18.4,17.4,2.8
COc1ccc(N(CC(=O)N2c3ccccc3CC2C)S(=O)(=O)c2c(C)nn(C)c2C)cc1 (stereo unspecified),-6.5,-9.7,28.1*,18.4,-4.5,5.6
CN(C)S(=O)(=O)c1ccc(-c2csc(N/N=C/c3ccco3)n2)cc1,6.2,-16.1,50.7*,13.2,-20.9,14.8
Cc1cc(C)nc(-n2nc(C)cc2NC(=O)CN2CCC(C)CC2)n1,-7.5,20.4*,-13.4,0.0,5.5,0.2
CC(C)c1ccc(NC(=O)C[n+]2ccn(C3=C([O-])c4ccccc4C3=O)c2)cc1,-5.7,-7.6,8.0,-3.2,-4.8,17.9*
COc1ccc(C(=O)C2CCN(C(=O)Nc3ccc(C)cc3)CC2)cc1,10.1,9.7,-10.2,4.1,-3.1,18.8*
COc1cc(/C=N/OCC(=O)Nc2cc(C)on2)ccc1OCc1ccccc1,-4.4,2.4,4.3,10.4,3.3,20.1*
O=C(Nc1ccc(F)cc1)C(NC1CCCCC1)c1ccccc1 (stereo unspecified),-7.6,-26.2,60.0*,5.4,-15.2,-0.3
CCOC(=O)c1cnc(-n2[nH]c(C)c(Cc3ccccc3)c2=O)[nH]c1=O,-2.8,7.6,-4.0,-2.6,4.8,0.2
COc1ccc(CN2C(=O)C(CC(=O)NCC3CCCCC3)CC(C(=O)N3CCOCC3)=C2C)cc1 (stereo unspecified),-4.5,-1.7,-0.3,-1.9,-8.5,-0.2
O=C(Cc1ccccc1F)Nc1cc(S(=O)(=O)N2CCCCC2)ccc1N1CCOCC1,-3.5,1.5,-7.4,-1.2,-0.8,1.4
Cc1cccc(NC(=S)NC(=O)Cc2ccccc2)c1C,16.9*,6.8,-4.1,7.7,-3.8,11.0
OCCN1CCN(c2ncnc3c2ncn3[C@H]2CN(Cc3cccc(C(F)(F)F)c3)C[C@@H](CO)O2)CC1,-4.0,5.2,-14.3,-3.3,5.6,0.1
CC1(Oc2cccnc2Cl)CCN(Cc2ccc(OC(F)(F)F)cc2)C1 (stereo unspecified),-9.5,-9.8,2.8,-0.7,-4.1,-0.5
COc1ccc(OC)c(C2(O)CSC(=Nc3cccnc3)N2Cc2ccco2)c1 (stereo unspecified),-1.8,1.7,1.1,-6.3,6.9,1.9
O=C(NC(c1ccccc1)c1cnccn1)C1CCN(CCOc2ccc(Cl)cc2Cl)CC1 (stereo unspecified),-3.8,8.9,-12.1,10.4,0.5,1.3
NCCCC[C@H]1CN=C(N)N1CCC12CC3CC(CC(C3)C1)C2,-14.1,-39.0,58.6*,-10.5,-8.6,0.1
SMILES,M1 ag,CHRM1 PAM,M1 antag,CHO-K1 Ca antag,CHO-K1 Ca PAM,CHO-K1 Ca ag
Fc1cccc(Cc2c(-c3ccco3)nc3c4ccccc4ccn23)c1,-6.0,-5.4,-22.9,-18.7,10.4,1.1
Cc1cc2nc(-c3nnnn3Cc3ccccc3)c(=O)[nH]c2cc1C,.,.,.,-12.0,3.7,3.6
COc1cccc(Nc2nc3cc(C)ccc3cc2C)c1,-7.1,-1.5,-5.7,25.6*,-14.2,-0.3
COc1cc(OC)c(Nc2cc(C)nc3nc(C)nn23)cc1Cl,-3.4,2.3,103.4*,0.1,12.1,0.5
Cc1ccc(C(=O)NCC(c2ccc(F)cc2)N2CCOCC2)cc1 (stereo unspecified),-3.4,4.4,-8.3,-13.7,21.7,1.1
COc1cc(NC(C)CCCN)c2nc(C)ccc2c1Oc1ccc(F)cc1 (stereo unspecified),-4.7,3.8,-13.6,-3.5,13.8,0.9
CCCCC(=O)Nc1ccc(C(=O)Nc2cccnc2)cc1,-3.1,3.4,0.7,10.7,-1.7,0.9
CCC(Sc1ccc(Cl)cc1)C(=O)Nc1nnc(-c2cccc([N+](=O)[O-])c2)s1 (stereo unspecified),19.9*,5.2,-9.2,-3.3,23.1,1.4
CN(C)C(CNC(=O)c1ccc(Cl)c(S(=O)(=O)N2CCCCCC2)c1)c1ccccc1 (stereo unspecified),-3.5,-20.0,51.9*,-10.2,1.6,9.8
COc1ccc2sc(N(CCN(C)C)C(=O)c3ccc4ccccc4c3)nc2c1,19.8*,5.4,-6.1,4.8,13.4,0.1
O=C(O)Cn1nncc1-c1ccc(C(F)(F)F)cc1,-1.8,15.6,-23.5,-26.5,13.4,0.0
CCCC(=O)N1CCCC1(C)C(=O)Nc1cc(OC)c(OC)c(OC)c1 (stereo unspecified),-3.0,5.6,-12.4,-5.2,6.3,0.4
CCN(CC)CCCNC(=O)/C(=C\c1cccn1C)NC(=O)c1cccs1,-6.8,6.8,-8.2,-8.2,16.4,1.0
CC(=O)c1c(N2CCN(C)CC2)nc(=S)n(Cc2ccccc2)c1C,-10.1,0.1,-11.3,-5.8,19.0,0.8
COc1ccc2c(c1OC)C(=O)N1c3ccccc3C(=O)N(c3ccccc3F)C21 (stereo unspecified),3.2,-11.5,38.8*,9.1,13.4,6.5
CC1CCCCC1=NNC(=O)c1ccccc1 (stereo unspecified),-3.3,-2.1,0.1,-0.5,-1.0,0.2
CCC/C=C/c1ccc(CN2C(CC(C)C)C(=O)N(Cc3cn(Cc4ccco4)nn3)CCS2(=O)=O)cc1 (stereo unspecified),-3.0,-4.5,1.5,0.5,-5.3,0.1
N=c1c2c(n(Cc3ccc(Cl)c(Cl)c3)c3c1CCC3)CCCC2,-4.3,-15.6,19.6,-3.7,21.8,1.2
Cc1cc([N+](=O)[O-])nn1CC(=O)Nc1cc(F)ccc1F,-4.8,4.2,-4.8,-0.5,-3.5,16.4*

# Screening results as filed in PubChem.
